# In the supplement of paper PMC7156485:
# System: HCC1569
# Assay: H1.0 immunofluorescence intensity relative to DMSO (% of DMSO); higher = stronger H1.0 induction, active = 140 or more
# Details: concentration: 10 µM; 24 h
# How it was run: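 Cells were seeded at 800 per well in 384-well plates with RPMI containing 10% FBS; both HCC1569 and TDF lines were used. Compounds were added at 10 µM for 24 h at 37 °C, in triplicate, before fixation in 3.7% formaldehyde and staining with a rabbit anti-H1.0 antibody, an AlexaFluor 647 secondary and DAPI. H1.0 nuclear intensity or cell number is reported as percent of the plate control using the median of replicates, and HCC1569 values were smoothed for positional effects.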
# 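Note: TDF is a line of transformed human dermal fibroblasts of mesenchymal origin.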
row,Compound,H1.0 immunofluorescence intensity
1,COc1ccc2c(c[n+](C)c3c4cc5c(cc4ccc23)OCO5)c1OC.[Cl-] [Chelerythrine],96.2 (inactive)
2,O.O=P1(N(CCCl)CCCl)NCCCO1 (centres undefined) [Cyclophosphamide monohydrate],103 (inactive)
3,CN1C2CCC1CC(OC(c1ccccc1)c1ccccc1N)C2 (centres undefined) [Aminobenztropine],90.2 (inactive)
4,C[N+](C)(C)CCCCCCCCCC[N+](C)(C)C.[Br-].[Br-] [Decamethonium dibromide],88.8 (inactive)
5,Cl.NCCc1ccc(O)cc1 [4-Hydroxyphenethylamine hydrochloride],100 (inactive)
6,CCCN1CCCC2Cc3nc(N)ncc3CC21.Cl.Cl (centres undefined) [Quinelorane dihydrochloride],106 (inactive)
7,NC(CCP(=O)(O)O)C(=O)O (racemic),91.1 (inactive)
8,Cl.O=C(CCCN1CCC2(CC1)C(=O)NCN2c1ccccc1)c1ccc(F)cc1 [Spiperone hydrochloride],99.6 (inactive)
9,CN1CC[C@@]2(C)c3cc(OC(=O)Nc4ccccc4)ccc3N(C)[C@@H]12,102 (inactive)
10,CCCN(CCC)C1CCc2cccc(O)c2C1 (racemic),86.9 (inactive)
11,COc1cc2c(c(OC)c1OC)-c1ccc(OC)c(=O)cc1C(NC(C)=O)CC2 (centres undefined) [Colchicine],132 (inactive)
12,Br.COC(=O)C1=CCCN(C)C1 [Arecoline hydrobromide],86.6 (inactive)
13,CCCN1CCCC2Cc3[nH]ncc3CC21 (racemic),106 (inactive)
14,BrC1C(Br)C(Br)C(Br)C(Br)C1Br (centres undefined),111 (inactive)
15,NCC(CP(=O)(O)O)c1ccc(Cl)cc1 (centres undefined) [Phaclofen],79.9 (inactive)
16,CC1=CC(=O)c2c(O)cccc2C1=O [Plumbagin],326 (active)
17,Cl.OC1CCCCC1N1CCC(c2ccccc2)CC1 (centres undefined) [Vesamicol hydrochloride],106 (inactive)
18,"CN1C2CCC1CC(OC(=O)c1cc(Cl)cc(Cl)c1)C2 (centres undefined) [3-Tropanyl-3,5-dichlorobenzoate]",108 (inactive)
19,CC(=O)OC1CC2CCC3C(CCC4(C)C3CC([N+]3(C)CCCCC3)C4OC(C)=O)C2(C)CC1[N+]1(C)CCCCC1.[Br-].[Br-] (centres undefined) [Pancuronium bromide],99.5 (inactive)
20,O=C1C=C2C=CC3CC2(O1)C1CCCCN31 (centres undefined) [Securinine],99.9 (inactive)

row,Compound,H1.0 immunofluorescence intensity
1,C=C1C(C)C2C(Cc3ccccc3)NC(=O)C23OC(=O)C=CC(O)CCCC(C)CC=CC3C1O (centres undefined) [Cytochalasin B],110 (inactive)
2,"CC12CCC(O)CC1CCC1C2CCC2(C)C(C(=O)CO)CCC12 (stereo not drawn) [3-alpha,21-Dihydroxy-5-alpha-pregnan-20-one]",87 (inactive)
3,CCN1CC2(C)CCC(O)C34C5CC6C(OC)CC(O)(C(CC23)C14)C5C6O (centres undefined) [Karakoline],99.8 (inactive)
4,CC(C)c1cc2c(c(O)c1O)C1(C(=O)O)CCCC(C)(C)C1CC2 (centres undefined) [Carnosic acid],103 (inactive)
5,Cc1sc2c(c1C)C(c1ccc(Cl)cc1)=N[C@@H](CC(N)=O)c1nnc(C)n1-2,220 (active)
6,CCN(CCCl)Cc1ccccc1Br.Cl [DSP-4 hydrochloride],92.4 (inactive)
7,"CCc1c(C(=O)OC)ncc2[nH]c3cc(OC)c(OC)cc3c12 [Methyl 6,7-dimethoxy-4-ethyl-beta-carboline-3-carboxylate]",130 (inactive)
8,Cc1cc(C2CCCN2C)on1 (centres undefined),88.1 (inactive)
9,CC1=CC23C(=O)C(C=C(CO)C(O)C2(O)C1O)C1C(CC3C)C1(C)C (centres undefined) [Ingenol],80 (inactive)
10,C=C(C)C1Cc2c(ccc3c2OC2COc4cc(OC)c(OC)cc4C2C3=O)O1 (centres undefined) [Rotenone],178 (active)
11,OC1CN2CCCC(O)C2C1O (centres undefined) [Swainsonine],95.8 (inactive)
12,"CN(C(=O)Cc1ccc(Cl)c(Cl)c1)C(CN1CCCC1)c1cccc(OCC(=O)O)c1.Cl (centres undefined) [ICI 204,448 hydrochloride]",92.8 (inactive)
13,CC(C(O)CCC(C)(C)O)C1CCC2(O)C3=CC(=O)C4CC(O)C(O)CC4(C)C3CCC12C (centres undefined) [Ecdysone],88.8 (inactive)
14,Cl.NN=C(N)N [Aminoguanidine hydrochloride],94.2 (inactive)
15,"C[N+]1(C)CCN(c2ccccc2)CC1.[I-] [1,1-Dimethyl-4-phenyl-piperazinium iodide]",109 (inactive)
16,"CC1OC(C[N+](C)(C)C)CC1O.[Cl-] (single isomer, unassigned; (+)) [(+)-Muscarine chloride]",83.8 (inactive)
17,NC(N)=NOCC[C@H](N)C(=O)O.O=S(=O)(O)O [L-Canavanine sulfate],107 (inactive)
18,COC(C)C(O)(C(=O)OCC1=CCN2CCC(O)C12)C(C)C (centres undefined) [Heliotrine],90.6 (inactive)
19,Br.COc1c2c(cc3c1OCO3)CCN(C)C2 [Hydrocotarnine HBr],92.6 (inactive)
